Test results as given in the supplement of paper PMC6555819.

How the values were obtained:
Assay in all cases: PBM binding z-score (relative to random genomic background probes); higher = stronger binding; sequences stand for … in GC…GCGATTGACAGCGTAGAATGAAGG
[1] = tested on: FXR:RXRa (NR concentration 270 nM, RXRa partner concentration 90 nM)
How it was run: (§1)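 The probes on custom Agilent 4×180K protein-binding microarrays were double-stranded, with 34-nt variable regions bearing direct-repeat seeds, single-nucleotide variants, half-site ablations and random human genomic background sequences. Incubation lasted 1 h with ligand-free nuclear receptor dimers in PBS pH 7.4, 2% milk, 0.02% Triton X-100, 1 mM DTT, 0.2 mg/mL BSA and 0.4 mg/ml salmon testes DNA. Antibodies against each partner (one per run) detected bound dimers, and fluorescence scans were regression-normalized. Binding z-scores take the random background probes as reference.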

[2] = tested on: LXRa:RXRa (NR concentration 270 nM, RXRa partner concentration 90 nM)
How it was run: as §1

[3] = tested on: LXRa homodimer (NR concentration 270 nM)
How it was run: as §1

[4] = tested on: LXRb:RXRa (NR concentration 270 nM, RXRa partner concentration 90 nM)
How it was run: as §1

[5] = tested on: LXRb homodimer (NR concentration 270 nM)
How it was run: as §1

[6] = tested on: PPARa:RXRa (NR concentration 270 nM, RXRa partner concentration 90 nM)
How it was run: as §1

[7] = tested on: PPARg:RXRa (NR concentration 180 nM, RXRa partner concentration 90 nM)
How it was run: as §1

[8] = tested on: PPARg:RXRa 270nM:90nM, anti-RXR (NR concentration 270 nM, RXRa partner concentration 90 nM)
How it was run: as §1

[9] = tested on: PPARg:RXRa 30nM:10nM, anti-RXR (NR concentration 30 nM, RXRa partner concentration 10 nM)
How it was run: as §1

[10] = tested on: PPARg:RXRa 90nM:30nM, anti-RXR (NR concentration 90 nM, RXRa partner concentration 30 nM)
How it was run: as §1

[11] = tested on: PPARg:RXRa DBDmut IVT, anti-RXR (DBD mutation: RXRa K156A/R161A, NR concentration 270 nM, RXRa partner concentration 90 nM)
How it was run: as §1

[12] = tested on: PPARg:RXRa IVT, anti-PPARg (NR concentration 270 nM, RXRa partner concentration 90 nM)
How it was run: as §1

[13] = tested on: PPARg DBDmut:RXRa IVT, anti-PPARg (DBD mutation: PPARg1 K132A/R137A, NR concentration 270 nM, RXRa partner concentration 90 nM)
How it was run: as §1

[14] = tested on: PPARg DBDmut IVT, anti-PPARg (DBD mutation: PPARg1 K132A/R137A, NR concentration 270 nM)
How it was run: as §1

[15] = tested on: PPARg homodimer (NR concentration 180 nM)
How it was run: as §1

[16] = tested on: PXR:RXRa (NR concentration 270 nM, RXRa partner concentration 90 nM)
How it was run: as §1

[17] = tested on: PXR homodimer (NR concentration 270 nM)
How it was run: as §1

[18] = tested on: RARa:RXR (NR concentration 270 nM, RXRa partner concentration 90 nM)
How it was run: as §1

[19] = tested on: RARa homodimer (NR concentration 270 nM)
How it was run: as §1

[20] = tested on: RARb:RXRa (NR concentration 270 nM, RXRa partner concentration 90 nM)
How it was run: as §1

Sequence | PBM binding z-score [1] | PBM binding z-score [2] | PBM binding z-score [3] | PBM binding z-score [4] | PBM binding z-score [5] | PBM binding z-score [6] | PBM binding z-score [7] | PBM binding z-score [8] | PBM binding z-score [9] | PBM binding z-score [10] | PBM binding z-score [11] | PBM binding z-score [12] | PBM binding z-score [13] | PBM binding z-score [14] | PBM binding z-score [15] | PBM binding z-score [16] | PBM binding z-score [17] | PBM binding z-score [18] | PBM binding z-score [19] | PBM binding z-score [20]
ATACCAAGGTGATCGTGAGGTCGATGATACTAAC | 1.46 | 0.961 | 0.482 | 0.993 | -0.149 | 1.34 | 0.934 | 0.585 | 0.169 | 0.24 | 0.508 | 1.52 | 0.609 | 0.528 | 0.828 | 1.91 | 0.391 | 1.9 | 0.262 | 1.55
CCTTACGGGTCACTGACTGGTTATAGCATTTGGA | 5.56 | 3.75 | 0.422 | 3.15 | -0.0702 | 4.99 | 4.13 | 4.14 | 1.38 | 2.81 | 3.65 | 3.69 | 0.987 | 0.315 | 3.15 | 3.1 | 0.287 | 4.06 | 2.05 | 4.02
CCTACTGGGCCACGAAAGGTCAGTGATTCAGTGA | 1.7 | 3.12 | 1.41 | 2.24 | -0.661 | 3.53 | 3.77 | 3.87 | 1.03 | 2.79 | 4.86 | 5.84 | 1.69 | 0.78 | 3.12 | 3.42 | 0.0598 | 3.82 | 1.31 | 3.81
TATATTAGTTGATTAGGGCAACCGAAACAGCGGA | 0.381 | 0.319 | 0.79 | 0.365 | 1.33 | 0.535 | 0.578 | 0.666 | 1.02 | 0.819 | 0.409 | 2.01 | 2.25 | 1.83 | 1.16 | 0.636 | 0.89 | 0.181 | 2.13 | 1.16
ACTAGCAGGCCAAGGGACACTCAAGATTAGTCCG | -0.455 | -0.514 | -0.423 | -0.897 | -0.655 | -0.248 | 1.88 | 1.99 | 0.906 | 1.86 | 0.487 | 0.462 | -1.43 | -0.851 | -0.118 | -0.905 | -0.667 | -0.78 | -0.11 | 1.05
CCTTACGGGTCACAGACAGGTTATAGCATTTGGA | 5.55 | 4.19 | 0.611 | 3.84 | 0.0624 | 5.36 | 5.74 | 5.16 | 2.14 | 3.99 | 3.72 | 4.63 | 1.16 | 0.89 | 2.76 | 3.87 | 0.387 | 4.91 | 0.967 | 4.01
AGAACGAGGTTATACGTAGATCAGGGAAGAAAGT | 1.59 | 1.47 | 0.0402 | 1.32 | -0.361 | 2.78 | 1.58 | 1.39 | 0.732 | 1 | 2.22 | 1.34 | 0.863 | 0.661 | 0.41 | 0.761 | 0.521 | 1.27 | 0.483 | 1.27
ATCTCTAGGTAACCAAGTACAGTGAATGCCGAAC | 0.125 | 0.246 | 0.247 | 0.353 | 0.673 | 0.645 | 0.752 | 0.425 | 0.0273 | 0.341 | 3.29 | 3.07 | 1.88 | 1.42 | 0.713 | 0.0867 | 0.597 | -0.0145 | 1.1 | 0.347
CCCGACAGGTGAGAAGGTAACTCAGCCTCGATTA | -0.0059 | 0.3 | 0.072 | 0.291 | -0.434 | 0.726 | 0.396 | 0.584 | -0.2 | 0.0512 | 0.828 | 0.811 | -0.905 | -0.776 | 0.497 | -0.281 | -0.233 | -0.0407 | 0.0144 | 0.749
GCTTGTAGATCAAGGTTAAGAATGACTAAGCTAA | 0.096 | 0.324 | -0.618 | 0.368 | -0.604 | 1.37 | 1.3 | 1.95 | 0.416 | 1.72 | 1.74 | 0.924 | 0.367 | 0.28 | -0.624 | 0.546 | -0.428 | 0.94 | -0.617 | 0.932
AGAACGCGGGCACGCTGAGTTGATAGCAGAGTAG | -0.237 | -0.318 | -0.326 | -0.68 | -1.1 | -0.532 | 0.363 | -0.844 | -0.786 | -0.727 | 0.0817 | -0.217 | -0.65 | -1.15 | -0.455 | -0.502 | -0.289 | -0.215 | -0.302 | 0.31
ATCTCTAGGTAAAACTCAGTTCAGTGAAGAACGC | 0.591 | 0.776 | 0.947 | 0.542 | 1.02 | 0.518 | 0.101 | 0.473 | 0.403 | 0.618 | 2.63 | 1.95 | 0.847 | 0.779 | 1.22 | 1.7 | 1.99 | 0.609 | 1.49 | 0.514
TGTGCTAGGTCAGTTGGTCAGCTAACGAGCTGCC | 0.928 | 0.621 | -0.546 | -0.0513 | 0.565 | 1.23 | 0.656 | 1.19 | -0.306 | 0.746 | 1.29 | 3.02 | -0.307 | 0.199 | 0.18 | 0.0475 | -0.625 | 0.36 | -0.296 | 3.26
CTTACTGGGCCATCAGGTCATTGATATCAACGTT | 1.85 | 1.35 | 1.05 | 1.68 | 0.217 | 3.84 | 4.85 | 5.22 | 2.74 | 4.87 | 6.66 | 6.83 | 2.49 | 2.61 | 1.66 | 1.94 | 0.966 | 2.45 | 0.185 | 2.26
